Drawing on PubChem BioAssay (EPA / NIEHS), this text covers AC50 and outcome for 3 molecules.

Read-out in assay [1]: Interferon-gamma inducible Protein 10 (IP10), CXCL10 (gene 3627)
The assay can be described thus: BSK_hDFCGF_IP10: BioMAP Diversity Plus: hDFCGF Assay for Interferon-gamma inducible Protein 10 (IP10) Biomarker Activity (AID 2283053). As to conditions: primary human foreskin fibroblasts; actives raise or lower the signal. A digest of the protocol: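 ELISA quantification of IP-10 after a 24 h chemical exposure of human dermal foreskin fibroblast primary cultures. Both increases and decreases versus DMSO fitted.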

Read-out in assay [2]: Urokinase-type plasminogen activator receptor (uPAR), PLAUR (gene 5329)
The assay can be described thus: BSK_CASM3C_uPAR: BioMAP Diversity Plus: CASM3C Assay for Urokinase-type plasminogen activator receptor (uPAR) Biomarker Activity (AID 2283054).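 Also: cell-surface uPAR protein level quantified by ELISA.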 Particulars: primary human coronary artery smooth muscle cells; actives raise or lower the signal.

Read-out in assay [3]: Vascular cell adhesion molecule 1 (VCAM1), VCAM1 (gene 7412)
Description: BSK_CASM3C_VCAM1: BioMAP Diversity Plus: CASM3C Assay for Vascular cell adhesion molecule 1 (VCAM1) Biomarker Activity (AID 2283055).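 Also: VCAM-1 protein level quantified by ELISA on the cells.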 As to conditions: primary human coronary artery smooth muscle cells; actives raise or lower the signal.

Read-out in assay [4]: Collagen III, COL3A1 (gene 1281)
The assay can be described thus: BSK_hDFCGF_CollagenIII: BioMAP Diversity Plus: hDFCGF Assay for Collagen III Biomarker Activity (AID 2283056). As to conditions: primary human foreskin fibroblasts; actives raise or lower the signal. A digest of the protocol:
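Human foreskin primary fibroblasts were exposed to test chemicals for 24 h, after which collagen III was quantified by ELISA. Activity was fitted bidirectionally against DMSO as negative control and baseline.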

Assay [5] can be described thus: BSK_hDFCGF_Proliferation: Cell Proliferation Assessment in the BioMAP Diversity Plus: hDFCGF Assay (AID 2283059).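 Also: curves fitted for both rise and fall of signal versus DMSO baseline.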 As to conditions: primary human foreskin fibroblasts. A digest of the protocol:
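Primary human foreskin fibroblasts, sub-confluent; […]; 10% TCA fix, 0.1% SRB stain, A560 total protein. Gain/loss fitted bidirectionally vs DMSO control.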

Read-out in assay [6]: Macrophage colony-stimulating factor (MCSF), CSF1 (gene 1435)
The assay can be described thus: BSK_hDFCGF_MCSF: BioMAP Diversity Plus: hDFCGF Assay for Macrophage colony-stimulating factor (MCSF) Biomarker Activity (AID 2283060). As to conditions: primary human foreskin fibroblasts; actives raise or lower the signal. A digest of the protocol: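 Human foreskin primary fibroblasts were treated with test chemical for 24 h, and M-CSF was then measured by ELISA. Data were fitted bidirectionally against DMSO as the negative control and activity baseline.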

A short description of assay [7]: BSK_hDFCGF_SRB: Viability Assessment in the BioMAP Diversity Plus: hDFCGF Assay (AID 2283061).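 Also: cells exposed to compound for 24 h before the read.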 As to conditions: primary human foreskin fibroblasts. A digest of the protocol: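 Human foreskin primary fibroblasts were treated with compound and assessed 24 h after dosing. Total protein was measured by sulforhodamine B staining (0.1% SRB after 10% TCA fixation, 560 nm read) as a cytotoxicity marker, with bidirectional fitting against DMSO baseline.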

Read-out in assay [8]: TIMP metallopeptidase inhibitor 1 (TIMP1), TIMP1 (gene 7076)
Description: BSK_hDFCGF_TIMP1: BioMAP Diversity Plus: hDFCGF Assay for TIMP metallopeptidase inhibitor 1 (TIMP1) Biomarker Activity (AID 2283062). As to conditions: primary human foreskin fibroblasts; actives raise or lower the signal. A digest of the protocol: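 Primary human foreskin fibroblasts in the hDFCGF system were dosed with compound for 24 h, then TIMP-1 was measured by ELISA. Activity was fitted bidirectionally relative to DMSO control; parallel SRB staining assessed cytotoxicity.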

Read-out in assay [9]: Monokine induced gamma interferon (MIG), CXCL9 (gene 4283)
The assay can be described thus: BSK_hDFCGF_MIG: BioMAP Diversity Plus: hDFCGF Assay for Monokine induced gamma interferon (MIG) Biomarker Activity (AID 2283063). Particulars: primary human foreskin fibroblasts; actives raise or lower the signal. A digest of the protocol:
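ELISA read-out of MIG from primary human dermal fibroblasts 24 h post-dosing. Gain or loss of signal fitted bidirectionally, DMSO as baseline.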

Read-out in assay [10]: Matrix Metallopeptidase 1 (MMP1), MMP1 (gene 4312)
Description: BSK_hDFCGF_MMP1: BioMAP Diversity Plus: hDFCGF Assay for Matrix Metallopeptidase 1 (MMP1) Biomarker Activity (AID 2283064). Particulars: primary human foreskin fibroblasts; actives raise or lower the signal. In short, it runs like this:
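ELISA read-out of MMP1 from human foreskin fibroblasts (primary skin cells), 24 h post-dose. Gain or loss of signal was fitted bidirectionally versus DMSO negative control; cytotoxicity was checked by SRB in parallel cultures.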

Read-out in assay [11]: Vascular cell adhesion molecule 1 (VCAM1), VCAM1 (gene 7412)
Description: BSK_hDFCGF_VCAM1: BioMAP Diversity Plus: hDFCGF Assay for Vascular cell adhesion molecule 1 (VCAM1) Biomarker Activity (AID 2283065).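 As to AC50: VCAM-1 protein level quantified by ELISA after 24 h chemical exposure.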 Particulars: primary human foreskin fibroblasts; actives raise or lower the signal. A digest of the protocol:
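Primary human foreskin fibroblasts (hDFCGF system) were dosed with chemical and VCAM-1 was measured by ELISA 24 h later. Bidirectional curve fitting used DMSO as negative control and activity baseline.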

Read-out in assay [12]: Plasminogen activator inhibitor-1 (PAI1), SERPINE1 (gene 5054)
The assay can be described thus: BSK_hDFCGF_PAI1: BioMAP Diversity Plus: hDFCGF Assay for Plasminogen activator inhibitor-1 (PAI1) Biomarker Activity (AID 2283066). As to conditions: primary human foreskin fibroblasts; actives raise or lower the signal. A digest of the protocol:
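PAI-1 levels in human dermal foreskin fibroblasts were quantified by ELISA 24 h after dosing, with gain or loss analysed against DMSO. Overt cytotoxicity was checked by sulforhodamine B total-protein staining in parallel cultures.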

Read-out in assay [13]: Intercellular Adhesion Molecule 1 (ICAM1), ICAM1 (gene 3383)
The assay can be described thus: BSK_KF3CT_ICAM1: BioMAP Diversity Plus: KF3CT Assay for Intercellular Adhesion Molecule 1 (ICAM1) Biomarker Activity (AID 2283067). Particulars: primary human keratinocytes with fibroblasts; actives raise or lower the signal. A digest of the protocol: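 Human keratinocyte plus foreskin fibroblast primary co-culture was exposed to chemical for 24 h. ICAM-1 was then quantified by ELISA, and the data were fit bidirectionally against DMSO as the negative control and baseline.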

Read-out in assay [14]: Interferon-gamma inducible Protein 10 (IP10), CXCL10 (gene 3627)
Description: BSK_KF3CT_IP10: BioMAP Diversity Plus: KF3CT Assay for Interferon-gamma inducible Protein 10 (IP10) Biomarker Activity (AID 2283068). Particulars: primary human keratinocytes with fibroblasts; actives raise or lower the signal. A digest of the protocol:
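In a primary skin co-culture of keratinocytes and fibroblasts, IP-10 is quantified by ELISA at 24 h after dosing. SRB staining of parallel wells monitors overt toxicity. Curves are fitted both directions against DMSO.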

Assay [15] in a line: BSK_KF3CT_SRB: Viability Assessment in the BioMAP Diversity Plus: KF3CT Assay (AID 2283069).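 Also: fitted for both signal gain and loss against DMSO baseline.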 As to conditions: primary human keratinocytes with fibroblasts. A digest of the protocol: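 SRB read-out at 560 nm (0.1% stain, TCA-fixed cells) gauges overt cytotoxicity in a human skin keratinocyte–fibroblast co-culture 24 h post-dosing. Signal change was fitted bidirectionally relative to DMSO control.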

Read-out in assay [16]: Interleukin-1 alpha (IL1a), IL1A (gene 3552)
Description: BSK_KF3CT_IL1a: BioMAP Diversity Plus: KF3CT Assay for Interleukin-1 alpha (IL1a) Biomarker Activity (AID 2283070). As to conditions: primary human keratinocytes with fibroblasts; actives raise or lower the signal. A digest of the protocol: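 Primary skin co-culture (keratinocytes, foreskin fibroblasts), 24 h exposure; ELISA for IL-1a; bidirectional curve fit vs DMSO.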

Read-out in assay [17]: TIMP metallopeptidase inhibitor 2 (TIMP2), TIMP2 (gene 7077)
The assay can be described thus: BSK_KF3CT_TIMP2: BioMAP Diversity Plus: KF3CT Assay for TIMP metallopeptidase inhibitor 2 (TIMP2) Biomarker Activity (AID 2283071). As to conditions: primary human keratinocytes with fibroblasts; actives raise or lower the signal. A digest of the protocol: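 TIMP-2 measured by ELISA at 24 h in human keratinocyte/fibroblast primary co-cultures exposed to chemicals. Both increases and decreases were fitted against DMSO. Parallel cultures were stained with SRB for total protein as an overt-cytotoxicity check.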

Read-out in assay [18]: Transforming growth factor beta 1 (TGFb1), TGFB1 (gene 7040)
The assay can be described thus: BSK_KF3CT_TGFb1: BioMAP Diversity Plus: KF3CT Assay for Transforming growth factor beta 1 (TGFb1) Biomarker Activity (AID 2283072). Particulars: primary human keratinocytes with fibroblasts; actives raise or lower the signal. A digest of the protocol:
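ELISA quantifies TGF-b1 at 24 h post-dose in a primary human skin co-culture of keratinocytes and fibroblasts, with gain or loss judged against DMSO. Parallel SRB total-protein staining flags overt cytotoxicity.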

Where “and” joins values, the source holds several entries; their conditions need not be identical. Equal entries are not always repeated. Calls of active or inactive are those of the source. The calls were made as follows: active = hit-call score of the fitted dose curve at least 0.9, where 1 is the maximum; inactive = score below 0.9.

Usually AC50 stands for the midpoint of the concentration-response curve, whichever way the signal moves. Take `O=C(O)C(F)(F)C(F)(F)C(F)(F)C(F)(F)C(F)(F)C(F)(F)C(F)(F)C(F)(F)C(F)(F)C(F)(F)F`: the AC50 in assay [1] is 6.56 µM (active) and 4.76 µM (active) and 4.7 µM (active); in [4], 17.1 µM (active) and 5.73 µM (active) and 3.66 µM (active); in assay [5], 4.01 µM (active) and 2.28 µM (active) and 2.17 µM (active); in assay [6], 10.8 µM (active) and 5.03 µM (active) and 4.97 µM (active); in assay [7] it was 9.04 µM (active) and 5.23 µM (active) and 5.22 µM (active); in assay [8], 9.33 µM (active) and 5.14 µM (active) and 5.31 µM (active). In addition, the concentration at half-maximal activity (AC50) in assay [9] was 11.5 µM (active) and 4.94 µM (active) and 5.08 µM (active); in assay [10], 6.98 µM (active) and 5.59 µM (active) and 6.54 µM (active); in [11], 11.7 µM (active) and 3.07 µM (active) and 4.25 µM (active); in assay [12], 10.7 µM (active) and 5.61 µM (active) and 5.09 µM (active); in assay [13], 12.9 µM (active) and 5 µM (active) and 4.73 µM (active); in assay [14], 6.91 µM (active) and 5.45 µM (active) and 5.25 µM (active). Also, the AC50 in assay [15] was 9.99 µM (active) and 5.01 µM (active) and 5.38 µM (active); in assay [16], 10.8 µM (active) and 3.41 µM (active) and 5.06 µM (active); in assay [17] it was 9.27 µM (active) and 6.15 µM (active) and 6.13 µM (active); in assay [18] it was 5.59 µM (active). The result in [2] and in assay [3] was inactive.
Consider `CCOC(=O)/C=C(C)/C=C/C[C@@H](C)CCCC(C)C`, for which the AC50 in [1] was 31.4 µM (active); in assay [2] it was 30.9 µM (active); in assay [3] it was 20 µM (active); in [4], 8.64 µM (active); in [5] it was 9.55 µM (active); in assay [6] it was 20 µM (active). Besides, the AC50 in assay [7] is 25.1 µM (active); in [8] it was 26.6 µM (active); in assay [9] it was 33.2 µM (active); in [10], 32.4 µM (active); in assay [11], 20.7 µM (active); in assay [13] it was 34.5 µM (active). In addition, the AC50 is 33.4 µM (active) in assay [14]; 33.8 µM (active) in [15]; 26.3 µM (active) in assay [16]; 27 µM (active) in assay [17]; 13.5 µM (active) in assay [18].
Consider `ClCC(Cl)CCl`, for which the outcome in [1], in assay [2], in [3], in [4], in assay [5] and in [6] was inactive. Further, the result in [7], in [8], in assay [9], in assay [10], in assay [11] and in assay [12] was inactive. Further, the result in [13], in assay [14], in assay [15], in [16], in [17] and in [18] was inactive.
